# Molecular target: Ribosomal protein S6 kinase alpha-2 (Homo sapiens) (UniProt Q15349)
# Details: at 0.1 µM
# Chain of Ribosomal protein S6 kinase alpha-2 (Homo sapiens) (Q15349 whole entry): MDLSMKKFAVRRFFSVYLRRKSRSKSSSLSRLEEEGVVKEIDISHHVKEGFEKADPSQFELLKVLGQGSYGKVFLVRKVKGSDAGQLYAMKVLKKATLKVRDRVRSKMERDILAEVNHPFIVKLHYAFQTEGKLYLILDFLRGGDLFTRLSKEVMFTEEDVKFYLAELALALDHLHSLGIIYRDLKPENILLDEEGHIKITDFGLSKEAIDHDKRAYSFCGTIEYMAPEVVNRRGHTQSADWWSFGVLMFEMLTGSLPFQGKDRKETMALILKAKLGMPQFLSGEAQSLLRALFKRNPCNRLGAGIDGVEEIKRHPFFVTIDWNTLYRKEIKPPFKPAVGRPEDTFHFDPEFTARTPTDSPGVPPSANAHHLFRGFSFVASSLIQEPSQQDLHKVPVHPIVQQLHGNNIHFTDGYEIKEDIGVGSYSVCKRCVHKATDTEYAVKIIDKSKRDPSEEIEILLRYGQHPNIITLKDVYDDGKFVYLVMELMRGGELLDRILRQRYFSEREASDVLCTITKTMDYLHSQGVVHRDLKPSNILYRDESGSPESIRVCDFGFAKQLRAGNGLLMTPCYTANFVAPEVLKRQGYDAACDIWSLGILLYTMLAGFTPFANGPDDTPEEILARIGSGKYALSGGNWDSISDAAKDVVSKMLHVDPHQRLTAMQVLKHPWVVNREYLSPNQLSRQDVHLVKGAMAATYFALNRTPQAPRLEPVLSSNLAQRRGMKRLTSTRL
row,SMILES,inhibition
1,COc1cc(/C=N/Nc2ncnc3[nH]ncc23)ccc1O,1.62%
2,CS(=O)(=O)CCNCc1coc(-c2ccc3ncnc(Nc4ccc(OCc5ccccc5)cc4)c3c2)c1,3.38%
3,Cc1cccc2c1NC(=O)/C2=N\Nc1ccc(S(N)(=O)=O)cc1,1.69%
4,c1ccc(-c2nc3n(c2-c2ccc4c(c2)OCO4)CCC3)nc1,1.95%
5,COc1cc(Nc2nccc(Nc3ccc4c(C)n[nH]c4c3)n2)cc(OC)c1OC,0.87%
6,COc1ccc(-c2cc3c(N)ncnc3o2)cc1,-0.65%
7,COc1ccc(-c2nn3ncccc3c2-c2ccnc(Nc3ccc4c(c3)OCCO4)n2)cc1,1.27%
8,CCn1c(-c2nonc2N)nc2c(C#CC(C)(C)O)nc(OC[C@H](N)c3ccccc3)cc21,3.19%
9,Clc1ccc(-c2nn3ncccc3c2-c2ccnc(Nc3ccccc3)n2)cc1,0.49%
10,CN1CCC(n2cnc(-c3ccc(F)cc3)c2-c2ccnc(Nc3ccccc3)n2)CC1,2.93%
11,CNC(=O)c1cc(-c2ccc(F)cc2)cc(-c2ccc(S(=O)(=O)N3CCCC3)cc2)c1N,2.73%
12,COc1cc2c(cc1Nc1nc(Nc3ccsc3C(N)=O)c3cc[nH]c3n1)N(C(=O)CN(C)C)CCC2(C)C,8.55%
13,CCN(CC)S(=O)(=O)c1ccc(OC)c(Nc2ncc(-c3ccccc3)o2)c1,0.64%
14,CCn1c(-c2nonc2N)nc2ccccc21,19.1%
15,NC(=O)c1sc(-n2cnc3ccc(C(F)(F)F)cc32)cc1OCc1ccccc1Br,0.97%
16,CNC(=O)c1cncc(/C=C/c2ccccc2Cl)c1,-0.36%
17,COc1ccc(-c2oc3ncnc(N)c3c2-c2ccc(NC(=O)Nc3cc(C(F)(F)F)ccc3F)cc2)cc1,1.67%

row,SMILES,inhibition
1,COC(=O)Nc1nc2ccc(S(=O)(=O)c3ccc(NC(=O)Nc4cc(C(F)(F)F)ccc4F)cc3)cc2[nH]1,1.99%
2,Cc1cccc(Nc2ncc(-c3ccccc3)o2)c1,2.17%
3,NS(=O)(=O)c1ccc(Nc2ncc(-c3ccccc3)o2)cc1,2.5%
4,COc1cc(N2CCN(C(C)C)CC2)ccc1Nc1nc(Nc2ccc(F)cc2C(N)=O)c2cc[nH]c2n1,8.2%
5,COc1ccc2[nH]c3c4[nH]c5ccc(OC)cc5c4c4c(c3c2c1)C(=O)NC4=O,73.5%
6,CCn1c(-c2nonc2N)nc2c(C#CC(C)(C)O)ncc(OC3CCNCC3)c21,2.34%
7,CNC(=O)c1cccc(C#Cc2cncnc2Nc2ccc(OCc3cccc(F)c3)c(Cl)c2)c1,-0.63%
8,CCCN(CCS(C)(=O)=O)Cc1ccc(-c2ccc3ncnc(Nc4ccc(OCc5cccc(F)c5)c(Cl)c4)c3c2)o1,1.59%
9,N#Cc1c(NC(=O)CN2CCOCC2)sc2c1CCCC2,1.89%
10,N#Cc1c(NC(=O)c2ccc(F)cc2)sc2c1CCCC2,-0.44%
11,COc1ccc(CNC(=O)c2ccc(-c3cc(-c4nnc(C)o4)ccc3C)cc2)cc1,0.39%
12,CN1CCC(n2cnc(-c3ccc(F)cc3)c2-c2ccnc(N)n2)CC1,1.52%
13,O=C(Nc1n[nH]c2cc(-c3ccc(F)cc3)ccc12)C1CC1,3.68%
14,CC1=C(C(=O)Nc2cc(Cl)c3[nH]ncc3c2)C(c2ccc(C(F)(F)F)cc2)CC(=O)N1 (stereo unspecified),13.1%
15,CCN1CCC(CC(=O)Nc2n[nH]c3nnc(-c4cccc(F)c4F)cc23)CC1,1.12%
16,CC(C)COC(=O)c1ccc2c(c1)/C(=C/Nc1ccc(S(N)(=O)=O)cc1)C(=O)N2,5.76%

# Molecular target: Ribosomal protein S6 kinase alpha-2 (Homo sapiens) (UniProt Q15349)
# Details: at 1 µM
row,SMILES,inhibition
1,COc1cc(/C=N/Nc2ncnc3[nH]ncc23)ccc1O,9.77%
2,CS(=O)(=O)CCNCc1coc(-c2ccc3ncnc(Nc4ccc(OCc5ccccc5)cc4)c3c2)c1,3.14%
3,Cc1cccc2c1NC(=O)/C2=N\Nc1ccc(S(N)(=O)=O)cc1,2.49%
4,c1ccc(-c2nc3n(c2-c2ccc4c(c2)OCO4)CCC3)nc1,1.35%
5,COc1cc(Nc2nccc(Nc3ccc4c(C)n[nH]c4c3)n2)cc(OC)c1OC,0.74%
6,COc1ccc(-c2cc3c(N)ncnc3o2)cc1,0.29%
7,COc1ccc(-c2nn3ncccc3c2-c2ccnc(Nc3ccc4c(c3)OCCO4)n2)cc1,0.17%
8,CCn1c(-c2nonc2N)nc2c(C#CC(C)(C)O)nc(OC[C@H](N)c3ccccc3)cc21,10.7%
9,Clc1ccc(-c2nn3ncccc3c2-c2ccnc(Nc3ccccc3)n2)cc1,1.37%
10,CN1CCC(n2cnc(-c3ccc(F)cc3)c2-c2ccnc(Nc3ccccc3)n2)CC1,2.91%
11,CNC(=O)c1cc(-c2ccc(F)cc2)cc(-c2ccc(S(=O)(=O)N3CCCC3)cc2)c1N,2.91%
12,COc1cc2c(cc1Nc1nc(Nc3ccsc3C(N)=O)c3cc[nH]c3n1)N(C(=O)CN(C)C)CCC2(C)C,34.4%
13,CCN(CC)S(=O)(=O)c1ccc(OC)c(Nc2ncc(-c3ccccc3)o2)c1,1.51%
14,CCn1c(-c2nonc2N)nc2ccccc21,68.5%
15,NC(=O)c1sc(-n2cnc3ccc(C(F)(F)F)cc32)cc1OCc1ccccc1Br,3.47%
16,CNC(=O)c1cncc(/C=C/c2ccccc2Cl)c1,-1.02%
17,COc1ccc(-c2oc3ncnc(N)c3c2-c2ccc(NC(=O)Nc3cc(C(F)(F)F)ccc3F)cc2)cc1,34.1%

row,SMILES,inhibition
1,COC(=O)Nc1nc2ccc(S(=O)(=O)c3ccc(NC(=O)Nc4cc(C(F)(F)F)ccc4F)cc3)cc2[nH]1,2.47%
2,Cc1cccc(Nc2ncc(-c3ccccc3)o2)c1,2.67%
3,NS(=O)(=O)c1ccc(Nc2ncc(-c3ccccc3)o2)cc1,4.37%
4,COc1cc(N2CCN(C(C)C)CC2)ccc1Nc1nc(Nc2ccc(F)cc2C(N)=O)c2cc[nH]c2n1,43.7%
5,COc1ccc2[nH]c3c4[nH]c5ccc(OC)cc5c4c4c(c3c2c1)C(=O)NC4=O,92.4%
6,CCn1c(-c2nonc2N)nc2c(C#CC(C)(C)O)ncc(OC3CCNCC3)c21,5.77%
7,CNC(=O)c1cccc(C#Cc2cncnc2Nc2ccc(OCc3cccc(F)c3)c(Cl)c2)c1,0.72%
8,CCCN(CCS(C)(=O)=O)Cc1ccc(-c2ccc3ncnc(Nc4ccc(OCc5cccc(F)c5)c(Cl)c4)c3c2)o1,1.46%
9,N#Cc1c(NC(=O)CN2CCOCC2)sc2c1CCCC2,1.68%
10,N#Cc1c(NC(=O)c2ccc(F)cc2)sc2c1CCCC2,1.7%
11,COc1ccc(CNC(=O)c2ccc(-c3cc(-c4nnc(C)o4)ccc3C)cc2)cc1,0.4%
12,CN1CCC(n2cnc(-c3ccc(F)cc3)c2-c2ccnc(N)n2)CC1,4.57%
13,O=C(Nc1n[nH]c2cc(-c3ccc(F)cc3)ccc12)C1CC1,6.96%
14,CC1=C(C(=O)Nc2cc(Cl)c3[nH]ncc3c2)C(c2ccc(C(F)(F)F)cc2)CC(=O)N1 (stereo unspecified),53.4%
15,CCN1CCC(CC(=O)Nc2n[nH]c3nnc(-c4cccc(F)c4F)cc23)CC1,1.83%
16,CC(C)COC(=O)c1ccc2c(c1)/C(=C/Nc1ccc(S(N)(=O)=O)cc1)C(=O)N2,35.5%

# Source: ChEMBL document CHEMBL1961873, “Compounds: GSK PKIS; Assays: Nanosyn kinase panel” (2012)
